{
  "source": "ChEMBL document CHEMBL2218924",
  "about": "“A broad activity screen in support of a chemogenomic map for kinase signalling research and drug discovery” (Biochem J, 2013)",
  "key": {"[1]": {"target": "T1, Ephrin type-A receptor 3 (Homo sapiens) (UniProt P29320)", "T1 sequence (whole entry)": "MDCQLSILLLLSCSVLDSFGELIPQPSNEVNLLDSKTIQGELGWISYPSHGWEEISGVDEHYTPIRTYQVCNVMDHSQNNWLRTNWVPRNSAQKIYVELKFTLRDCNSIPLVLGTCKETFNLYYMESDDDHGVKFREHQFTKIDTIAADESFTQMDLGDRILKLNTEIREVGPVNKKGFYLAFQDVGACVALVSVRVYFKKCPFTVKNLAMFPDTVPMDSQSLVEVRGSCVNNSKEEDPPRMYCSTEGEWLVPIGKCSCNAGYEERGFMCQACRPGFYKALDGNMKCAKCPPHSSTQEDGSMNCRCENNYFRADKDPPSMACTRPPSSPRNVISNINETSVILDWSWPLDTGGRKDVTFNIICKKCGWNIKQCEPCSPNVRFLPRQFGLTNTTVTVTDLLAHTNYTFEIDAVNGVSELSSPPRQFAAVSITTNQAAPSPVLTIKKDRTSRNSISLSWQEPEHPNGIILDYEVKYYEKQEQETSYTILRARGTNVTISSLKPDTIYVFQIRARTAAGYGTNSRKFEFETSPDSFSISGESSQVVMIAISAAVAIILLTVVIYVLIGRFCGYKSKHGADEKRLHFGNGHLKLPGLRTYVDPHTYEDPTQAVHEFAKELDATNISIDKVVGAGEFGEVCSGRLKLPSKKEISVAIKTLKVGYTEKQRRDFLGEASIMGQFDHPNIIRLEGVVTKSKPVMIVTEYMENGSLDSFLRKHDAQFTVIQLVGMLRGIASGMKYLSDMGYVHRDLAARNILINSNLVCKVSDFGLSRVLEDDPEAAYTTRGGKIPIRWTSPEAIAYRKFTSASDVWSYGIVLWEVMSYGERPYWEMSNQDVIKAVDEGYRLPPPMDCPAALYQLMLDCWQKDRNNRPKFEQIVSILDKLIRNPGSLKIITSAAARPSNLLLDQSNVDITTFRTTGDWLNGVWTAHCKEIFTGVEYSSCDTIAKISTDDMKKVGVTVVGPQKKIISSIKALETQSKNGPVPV", "conditions": "at 10 µM"}, "[2]": {"target": "Ephrin type-A receptor 4 (Homo sapiens) (UniProt P54764)", "sequence (P54764 whole entry)": "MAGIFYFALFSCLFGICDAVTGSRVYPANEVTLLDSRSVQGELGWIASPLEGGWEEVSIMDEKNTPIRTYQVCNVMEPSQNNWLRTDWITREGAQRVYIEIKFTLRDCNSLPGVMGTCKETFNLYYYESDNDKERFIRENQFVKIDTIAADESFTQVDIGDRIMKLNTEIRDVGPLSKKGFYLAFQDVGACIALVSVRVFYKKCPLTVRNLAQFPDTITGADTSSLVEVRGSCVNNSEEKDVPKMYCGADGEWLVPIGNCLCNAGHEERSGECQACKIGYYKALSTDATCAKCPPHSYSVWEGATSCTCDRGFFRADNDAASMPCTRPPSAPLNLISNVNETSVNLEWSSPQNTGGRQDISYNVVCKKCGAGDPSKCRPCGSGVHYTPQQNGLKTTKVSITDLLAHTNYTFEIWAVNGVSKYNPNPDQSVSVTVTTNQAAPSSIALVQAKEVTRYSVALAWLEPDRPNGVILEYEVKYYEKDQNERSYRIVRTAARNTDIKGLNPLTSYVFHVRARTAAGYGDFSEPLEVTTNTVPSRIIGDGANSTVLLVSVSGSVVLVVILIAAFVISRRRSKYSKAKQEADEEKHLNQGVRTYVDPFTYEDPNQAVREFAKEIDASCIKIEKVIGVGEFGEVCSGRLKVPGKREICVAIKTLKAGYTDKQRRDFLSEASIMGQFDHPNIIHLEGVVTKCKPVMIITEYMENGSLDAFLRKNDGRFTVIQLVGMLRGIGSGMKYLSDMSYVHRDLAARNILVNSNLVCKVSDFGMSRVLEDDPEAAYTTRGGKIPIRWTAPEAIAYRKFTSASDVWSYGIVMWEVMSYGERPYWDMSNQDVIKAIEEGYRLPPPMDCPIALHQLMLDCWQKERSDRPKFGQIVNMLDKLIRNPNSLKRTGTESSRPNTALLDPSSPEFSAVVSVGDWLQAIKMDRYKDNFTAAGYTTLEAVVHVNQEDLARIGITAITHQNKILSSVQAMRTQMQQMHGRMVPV", "conditions": "at 1 µM"}, "[3]": {"target": "Ephrin type-A receptor 4 (Homo sapiens) (UniProt P54764)", "conditions": "at 10 µM"}, "[4]": {"target": "Ephrin type-A receptor 5 (Homo sapiens) (UniProt P54756)", "sequence (P54756 whole entry)": "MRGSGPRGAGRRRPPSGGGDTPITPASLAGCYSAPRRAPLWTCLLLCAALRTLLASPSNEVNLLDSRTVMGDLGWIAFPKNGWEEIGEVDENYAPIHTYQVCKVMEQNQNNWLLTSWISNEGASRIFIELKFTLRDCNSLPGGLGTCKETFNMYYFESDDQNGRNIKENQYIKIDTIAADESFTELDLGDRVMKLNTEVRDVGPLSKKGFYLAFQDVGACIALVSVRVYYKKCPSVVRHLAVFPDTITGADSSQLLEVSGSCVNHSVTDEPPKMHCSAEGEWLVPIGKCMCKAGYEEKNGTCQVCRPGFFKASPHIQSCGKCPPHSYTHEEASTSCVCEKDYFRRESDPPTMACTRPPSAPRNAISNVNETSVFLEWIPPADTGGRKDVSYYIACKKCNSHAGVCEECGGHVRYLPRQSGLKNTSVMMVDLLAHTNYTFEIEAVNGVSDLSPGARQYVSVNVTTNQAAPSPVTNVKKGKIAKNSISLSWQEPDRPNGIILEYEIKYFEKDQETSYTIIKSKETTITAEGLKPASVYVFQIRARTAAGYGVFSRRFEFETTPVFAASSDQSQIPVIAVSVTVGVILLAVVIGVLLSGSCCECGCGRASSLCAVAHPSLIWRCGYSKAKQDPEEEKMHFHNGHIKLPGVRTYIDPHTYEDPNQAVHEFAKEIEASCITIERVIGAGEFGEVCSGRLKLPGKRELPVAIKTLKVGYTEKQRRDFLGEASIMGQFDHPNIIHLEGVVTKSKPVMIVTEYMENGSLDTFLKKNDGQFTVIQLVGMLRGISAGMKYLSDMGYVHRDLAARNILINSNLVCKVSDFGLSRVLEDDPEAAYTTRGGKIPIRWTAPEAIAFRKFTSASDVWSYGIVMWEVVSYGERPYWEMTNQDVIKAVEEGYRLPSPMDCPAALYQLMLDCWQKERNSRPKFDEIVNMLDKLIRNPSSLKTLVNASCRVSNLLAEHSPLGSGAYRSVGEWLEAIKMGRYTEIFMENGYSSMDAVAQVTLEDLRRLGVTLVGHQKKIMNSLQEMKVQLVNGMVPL", "conditions": "at 1 µM"}, "[5]": {"target": "Ephrin type-A receptor 5 (Homo sapiens) (UniProt P54756)", "conditions": "at 10 µM"}, "[6]": {"target": "Ephrin type-A receptor 7 (Homo sapiens) (UniProt Q15375)", "sequence (Q15375 28-998 limits assumed)": "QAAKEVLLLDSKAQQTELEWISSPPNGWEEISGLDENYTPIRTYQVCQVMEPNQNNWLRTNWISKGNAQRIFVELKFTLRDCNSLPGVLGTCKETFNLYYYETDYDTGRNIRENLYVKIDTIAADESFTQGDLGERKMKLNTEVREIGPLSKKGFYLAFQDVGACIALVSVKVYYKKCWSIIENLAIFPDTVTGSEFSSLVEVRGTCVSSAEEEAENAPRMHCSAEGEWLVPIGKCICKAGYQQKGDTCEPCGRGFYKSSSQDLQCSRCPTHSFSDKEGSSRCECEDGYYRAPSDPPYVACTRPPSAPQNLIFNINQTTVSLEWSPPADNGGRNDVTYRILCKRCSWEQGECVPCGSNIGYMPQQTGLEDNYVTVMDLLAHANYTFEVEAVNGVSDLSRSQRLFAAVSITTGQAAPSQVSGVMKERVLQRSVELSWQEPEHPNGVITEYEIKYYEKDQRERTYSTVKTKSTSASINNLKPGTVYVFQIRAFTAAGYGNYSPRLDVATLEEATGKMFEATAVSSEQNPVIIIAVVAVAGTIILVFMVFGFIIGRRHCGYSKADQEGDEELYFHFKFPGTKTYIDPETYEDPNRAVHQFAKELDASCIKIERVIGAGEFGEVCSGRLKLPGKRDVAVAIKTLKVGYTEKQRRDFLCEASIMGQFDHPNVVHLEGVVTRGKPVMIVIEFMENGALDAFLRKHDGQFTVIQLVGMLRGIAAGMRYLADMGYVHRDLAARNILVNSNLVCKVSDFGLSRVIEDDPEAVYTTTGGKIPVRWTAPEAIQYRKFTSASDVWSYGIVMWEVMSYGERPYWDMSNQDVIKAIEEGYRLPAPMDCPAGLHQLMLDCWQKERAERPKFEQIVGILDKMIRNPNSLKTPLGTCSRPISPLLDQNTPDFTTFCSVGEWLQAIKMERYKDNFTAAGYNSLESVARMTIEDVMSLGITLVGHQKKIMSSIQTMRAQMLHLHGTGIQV", "conditions": "at 1 µM"}, "[7]": {"target": "Ephrin type-A receptor 7 (Homo sapiens) (UniProt Q15375)", "conditions": "at 10 µM"}, "[8]": {"target": "T2, Ephrin type-A receptor 8 (Homo sapiens) (UniProt P29322)", "T2 sequence (whole entry)": "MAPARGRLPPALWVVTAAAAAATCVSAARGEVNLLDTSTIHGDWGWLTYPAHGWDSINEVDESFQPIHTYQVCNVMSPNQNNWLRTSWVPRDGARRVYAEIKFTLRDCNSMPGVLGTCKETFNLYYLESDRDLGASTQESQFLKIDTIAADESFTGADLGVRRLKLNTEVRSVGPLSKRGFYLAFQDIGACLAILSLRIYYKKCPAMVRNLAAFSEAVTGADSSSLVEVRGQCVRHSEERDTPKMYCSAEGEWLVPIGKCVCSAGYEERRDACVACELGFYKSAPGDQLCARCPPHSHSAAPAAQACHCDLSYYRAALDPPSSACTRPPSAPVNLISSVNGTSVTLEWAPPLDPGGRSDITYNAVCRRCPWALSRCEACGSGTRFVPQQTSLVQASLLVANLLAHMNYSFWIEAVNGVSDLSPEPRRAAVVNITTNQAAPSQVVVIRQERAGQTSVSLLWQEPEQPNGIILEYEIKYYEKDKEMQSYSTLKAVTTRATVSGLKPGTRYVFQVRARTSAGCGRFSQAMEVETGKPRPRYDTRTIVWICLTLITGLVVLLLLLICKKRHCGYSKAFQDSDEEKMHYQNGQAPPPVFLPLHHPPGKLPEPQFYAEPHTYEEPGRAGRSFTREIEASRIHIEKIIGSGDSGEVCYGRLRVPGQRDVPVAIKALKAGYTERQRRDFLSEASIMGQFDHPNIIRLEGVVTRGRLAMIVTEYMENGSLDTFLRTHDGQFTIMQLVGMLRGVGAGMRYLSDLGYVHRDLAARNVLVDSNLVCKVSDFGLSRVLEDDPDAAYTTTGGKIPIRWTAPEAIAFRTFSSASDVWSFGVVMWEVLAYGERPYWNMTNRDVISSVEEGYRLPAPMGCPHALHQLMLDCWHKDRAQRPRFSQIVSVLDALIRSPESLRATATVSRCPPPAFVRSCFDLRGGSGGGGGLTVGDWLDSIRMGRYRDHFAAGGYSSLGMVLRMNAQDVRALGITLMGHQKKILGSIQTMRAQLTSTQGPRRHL", "conditions": "at 1 µM"}, "[9]": {"target": "T2, Ephrin type-A receptor 8 (Homo sapiens)", "conditions": "at 10 µM"}, "[10]": {"target": "T3, Ephrin type-B receptor 1 (Homo sapiens) (UniProt P54762)", "T3 sequence (whole entry)": "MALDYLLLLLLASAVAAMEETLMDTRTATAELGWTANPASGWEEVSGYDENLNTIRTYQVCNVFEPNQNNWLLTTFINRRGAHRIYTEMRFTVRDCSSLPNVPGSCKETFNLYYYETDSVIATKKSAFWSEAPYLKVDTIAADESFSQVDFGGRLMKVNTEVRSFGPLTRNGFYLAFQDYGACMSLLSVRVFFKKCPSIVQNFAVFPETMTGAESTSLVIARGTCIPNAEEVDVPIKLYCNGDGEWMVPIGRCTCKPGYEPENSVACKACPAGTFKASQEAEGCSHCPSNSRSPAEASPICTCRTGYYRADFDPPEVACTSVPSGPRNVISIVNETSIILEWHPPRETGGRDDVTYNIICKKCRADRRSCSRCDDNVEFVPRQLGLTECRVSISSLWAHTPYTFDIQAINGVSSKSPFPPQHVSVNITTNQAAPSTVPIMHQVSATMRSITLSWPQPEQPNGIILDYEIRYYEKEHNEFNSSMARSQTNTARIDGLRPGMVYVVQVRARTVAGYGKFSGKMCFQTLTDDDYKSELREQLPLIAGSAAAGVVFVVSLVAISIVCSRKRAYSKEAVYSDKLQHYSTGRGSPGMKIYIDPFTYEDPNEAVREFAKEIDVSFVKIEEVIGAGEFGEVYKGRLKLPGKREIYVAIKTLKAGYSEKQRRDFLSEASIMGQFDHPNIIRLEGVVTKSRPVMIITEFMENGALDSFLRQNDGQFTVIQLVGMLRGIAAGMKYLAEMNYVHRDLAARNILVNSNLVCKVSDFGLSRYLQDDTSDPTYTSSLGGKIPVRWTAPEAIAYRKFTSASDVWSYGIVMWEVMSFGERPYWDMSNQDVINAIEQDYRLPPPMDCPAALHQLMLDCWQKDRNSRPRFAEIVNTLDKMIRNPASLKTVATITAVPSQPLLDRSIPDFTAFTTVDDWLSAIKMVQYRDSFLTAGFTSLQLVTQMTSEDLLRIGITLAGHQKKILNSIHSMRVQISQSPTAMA", "conditions": "at 1 µM"}},
  "data": [
    {"smiles": "Cn1cnc2cc3c(Nc4cccc(Br)c4)ncnc3cc21", "values": [
      {"measurement": "residual activity", "setting": "[1]", "value": 30, "unit": "%"},
      {"measurement": "residual activity", "setting": "[2]", "value": 106, "unit": "%"},
      {"measurement": "residual activity", "setting": "[3]", "value": 88, "unit": "%"},
      {"measurement": "residual activity", "setting": "[4]", "value": 82, "unit": "%"},
      {"measurement": "residual activity", "setting": "[5]", "value": 40, "unit": "%"},
      {"measurement": "residual activity", "setting": "[6]", "value": 77, "unit": "%"},
      {"measurement": "residual activity", "setting": "[7]", "value": 39, "unit": "%"},
      {"measurement": "residual activity", "setting": "[8]", "value": 86, "unit": "%"},
      {"measurement": "residual activity", "setting": "[9]", "value": 63, "unit": "%"},
      {"measurement": "residual activity", "setting": "[10]", "value": 70, "unit": "%"}
    ]}
  ]
}
